# Results reported in publication PMC5892938, “SARNAclust: Semi-automatic detection of RNA protein binding motifs from immunoprecipitation data”.
# Whole data set: some 11,000 sequences, median “log2 fold change” near 0.00022, cut for the highest 2% near 0.34. The list shows a part of the results.
# Target: GST-SBP-SLBP (stem-loop binding protein) (Homo sapiens, UniProt Q14493 1-270)
# Test: targeted RNA Bind-n-Seq; RBNS binding buffer: 25 mM Tris pH 7.5, 150 mM KCl, 3 mM MgCl2, 0.1% Tween, 0.5 mg/mL BSA, 1 mM DTT; 27 nM protein, 750 pM RNA pool; temperature not stated; high values mean tight binding
# Details: protein: recombinant; tags: N-terminal GST and SBP (pGEX6P1-SBP); structured_RNA
# In short: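 The GST-SBP-tagged protein was expressed in Rosetta(DE3) pLysS E. coli, glutathione-purified and incubated at 27 nM with 750 pM of a designed, T7-transcribed RNA oligo pool in RBNS binding buffer. Bound RNA was reverse transcribed with a 10-nucleotide barcoded primer, PCR-amplified and sequenced on a MiSeq with 200-cycle paired-end reads. Reads were joined with FLASH, aligned with HISAT2 and collapsed by barcode. The binding signal is the DEseq log2 fold change of read counts per sequence.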
row,Sequence,binding signal [log2 fold change]
1,GGUCACGUCUCAAUCAACUCUUAAGAGGGGGGGAAAACCCCUUUACCCUCGCCAUCAACAGCUCGCAGUCAAG,0.455 ± 0.394
2,GGUCACGUCUCAAUCAACUCUUAAGAGGGGGGGAAAACCCCUUUACCCUCAAAAUCAACAGCUCGCAGUCAAG,0.666 ± 0.398
3,GGUCACGUCUCAAUCAACUCUUAAGAGGGGGGGAAAACCCCUUUACCCUCAACGUCAACAGCUCGCAGUCAAG,0.385 ± 0.451
4,GGUCACGUCUCAAUCAACUCAUCCCCCAGGGAAAUCCCUGGUUAAUUCAACAGCUCGCAGUCAAG,0.368 ± 0.293
5,GGUCACGUCUCAAUCAACUCAUCGCCCAGGGAAAGCCCUGGUUAAUUCAACAGCUCGCAGUCAAG,0.329 ± 0.337
6,GGUCACGUCUCAAUCAACUCAAUCCCCAGGGAAAUCCCUGGUAAAUUCAACAGCUCGCAGUCAAG,0.453 ± 0.315
7,GGUCACGUCUCAAUCAACUCUUCUCCCAGGGAAAGCCCUGGUAAACUCAACAGCUCGCAGUCAAG,0.33 ± 0.26
8,GGUCACGUCUCAAUCAACUCUUCUCCCAGGGAAAUCCCUGGUAUACUCAACAGCUCGCAGUCAAG,0.329 ± 0.25
9,GGUCACGUCUCAAUCAACUCUUCUUCCAGGGAAAUCCCUGGUAAUUUCAACAGCUCGCAGUCAAG,0.413 ± 0.238
10,GGUCACGUCUCAAUCAACUCUUCUUCCAGGGAAAUCCCUGGCAAACUCAACAGCUCGCAGUCAAG,0.309 ± 0.268
11,GGUCACGUCUCAAUCAACUCUUCUCCCAGGGAAAUCCCUGGUAAACUCAACAGCUCGCAGUCAAG,0.359 ± 0.267
12,GGUCACGUCUCAAUCAACUCAACUCCCAGGGAAACCCCUGGUAAAUUCAACAGCUCGCAGUCAAG,0.307 ± 0.342
13,GGUCACGUCUCAAUCAACUCAAUCUCCAGGGAAAUCCCUGGUUAAUUCAACAGCUCGCAGUCAAG,0.348 ± 0.266
14,GGUCACGUCUCAAUCAACUCAAUCUCCAGGGAAAUCCCUGGCUAAUUCAACAGCUCGCAGUCAAG,0.315 ± 0.249
15,GGUCACGUCUCAAUCAACUCUAAAGAGGGGGGGAAAACCCCUUUACCCUCAUCAUCAACAGCUCGCAGUCAAG,0.394 ± 0.392
16,GGUCACGUCUCAAUCAACUCCUCAGAGGGGGGGAAAACCCCUUUACCCUCAUUAUCAACAGCUCGCAGUCAAG,0.4 ± 0.421
17,GGUCACGUCUCAAUCAACUCCUCAGAGGGGGGGAAAACCCCUUUACCCUCCUUAUCAACAGCUCGCAGUCAAG,0.431 ± 0.416
18,GGUCACGUCUCAAUCAACUCAUUAGAGGGGGGGAAAACCCCUUUACCCUCAUCAUCAACAGCUCGCAGUCAAG,0.333 ± 0.443
19,GGUCACGUCUCAAUCAACUCUAAAGAGGGGGGGAAAACCCCUUUACCCUCCUACUCAACAGCUCGCAGUCAAG,0.315 ± 0.441
20,GGUCACGUCUCAAUCAACUCUCAAGAGGGGGGGAAAACCCCUUUACCCUCAUUAUCAACAGCUCGCAGUCAAG,0.622 ± 0.45
21,GGUCACGUCUCAAUCAACUCUAUAGAGGGGGGGAAAACCCCUUUACCCUCAUCAUCAACAGCUCGCAGUCAAG,0.306 ± 0.416
22,GGUCACGUCUCAAUCAACUCACUAGAGGGGGGGAAAACCCCUUUACCCUCAUUAUCAACAGCUCGCAGUCAAG,0.408 ± 0.406
23,GGUCACGUCUCAAUCAACUCACUAGAGGGGGGGAAAACCCCUUUACCCUCAUCGUCAACAGCUCGCAGUCAAG,0.311 ± 0.421
24,GGUCACGUCUCAAUCAACUCCUCAGAGGGGGGGAAAACCCCUUUACCCUCCCAUUCAACAGCUCGCAGUCAAG,0.356 ± 0.426
25,GGUCACGUCUCAAUCAACUCCACGGAGGGGGGGAAAACCCCUUUACCCUCAAAUUCAACAGCUCGCAGUCAAG,0.543 ± 0.46
26,GGUCACGUCUCAAUCAACUCUCUAGAGGGGGGGAAAACCCCUUUACCCUCCCAUUCAACAGCUCGCAGUCAAG,0.325 ± 0.44
27,GGUCACGUCUCAAUCAACUCCCCAGAGGGGGGGAAAACCCCUUUACCCUCAAAUUCAACAGCUCGCAGUCAAG,0.402 ± 0.428
